Experimental data taken from PubChem BioAssay (NCI).
This is part of a sample that, as a whole, favours compounds with a hit. Of some 83,000 tested, about 20% had one in any assay.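 Assay: single dose, 48 h. Readout: percent growth (0 = no net growth; negative = cell death). Active: <10.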 A number with no mark means an inactive call. The source made the active and inactive calls.

Test system: HL-60(TB) leukemia
Assay: NCI-60 one-dose screen, 48 h (100 = growth as untreated, 0 = no growth, -100 = all killed)
Settings: 10 µM unless noted

Q: How did the growth turn out when `CC1=C(C)C(=O)C(Nc2cccc(C(F)(F)F)c2)=C(Br)C1=O` was run?
A: 54.7%

Q: Which growth does the source give for `C#C[C@]1(O)CC[C@H]2[C@@H]3CC=C4c5sc(Nc6cccc(F)c6)nc5CC[C@]4(C)[C@H]3CC[C@@]21C` here?
A: -13.1% (active)

Q: `CC[C@]12C=CCN3CC[C@]4(C(=C(C(=O)OC)C1)Nc1cc5c(cc14)[C@@H]1[C@H](O5)[C@@H](O)[C@@]4(CC)CC(C(=O)OC)=C5Nc6cc(OC)ccc6[C@@]56CCN1[C@@H]46)[C@@H]32` was tested. Which growth did it give?
A: 5.09% (active)

Q: For `O=S(=O)(Nc1ccc(I)c(Cl)c1)c1ccc(-c2cnc(C3CC3)o2)cc1`, which growth is on record?
A: -1.6% (active)
